Measured values from PubChem BioAssay (NCATS).
“And” between values parts separate entries of the source, which are not always exact repeats. Equal values may be shown once. Records with an inconclusive call do not appear. A call without a number means that no potency is given here. Values without a mark were called inactive. The source made the active and inactive calls. Calls follow the shape of the dose curve; as a rule, active = well fitted curve in the direction sought with a large enough effect; inconclusive = small, poorly fitted or top-dose-only effect, or another doubt; inactive = no such curve, though single readings can be large; an effect the other way counts as inactive or inconclusive.

Columns and labels:
[1] = system: KB-3-1; assay: Cytotoxic Profiling of Annotated Libraries Using Quantitative High-Throughput Screening (AID 1296008); details: Five cell lines viability, CellTiter-Glo ATP luminescence, 48-72 h; max response: hits give low values; also: nearly all actives have a fitted effect of over 60% in size
Method in brief: (§1)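 Cytotoxicity was measured as CellTiter-Glo ATP luminescence, read after 10 min at room temperature. Compound treatment of the cells lasted 48 or 72 hr at 37 degrees Celsius in a qHTS format.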

[2] = system: NIH3T3; assay: as above; details: Five cell lines viability, CellTiter-Glo ATP luminescence, 48-72 h; max response: hits give low values
Method in brief: as §1

[3] = system: MCC-13; assay: qHTS assay to identify novel small-molecules to repurpose for Merkel cell carcinoma treatment (AID 1296009); details: MCC and control cell lines, CellTiter-Glo viability, 72 h; series mostly up to 46 µM; also: nearly all actives have a fitted effect of over 60% in size
Method in brief: (§2)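 Cell viability measured by CellTiter-Glo following 72 hr compound treatment at 37 degree celsius, with NPC and MIPE libraries tested in 8- and 11-point concentration series.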

[4] = system: MCC-26; assay: as above; details: MCC and control cell lines, CellTiter-Glo viability, 72 h; series mostly up to 46 µM
Method in brief: as §2

[5] = system: MKL-1; assay: as above; details: MCC and control cell lines, CellTiter-Glo viability, 72 h; series mostly up to 46 µM
Method in brief: as §2

[6] = system: MKL-2; assay: as above; details: MCC and control cell lines, CellTiter-Glo viability, 72 h; series mostly up to 46 µM
Method in brief: as §2

[7] = system: UISO; assay: as above; details: MCC and control cell lines, CellTiter-Glo viability, 72 h; series mostly up to 46 µM
Method in brief: as §2

[8] = system: WaGa; assay: as above; details: MCC and control cell lines, CellTiter-Glo viability, 72 h; series mostly up to 46 µM
Method in brief: as §2

[9] = system: C33A; assay: Primary qHTS to identify gynecologic anti-cancer compounds using libraries of approved drugs and bioactive compounds (AID 1345084); details: Gynecologic cancer cell panel viability, ATPlite luminescence, 48 h; series mostly up to 57.5 µM; also: nearly all actives have a fitted effect of over 55% in size; also: potency is read from the fitted curve at half-maximal effect
Method in brief: (§3)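 ATP-based viability (ATPlite), 1,000 cells/well, 16 h pre-incubation, 48 h compound at 37 C, 5% CO2, 15 min RT before read.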

[10] = system: CAOV3; assay: as above; details: Gynecologic cancer cell panel viability, ATPlite luminescence, 48 h; series mostly up to 57.5 µM
Method in brief: as §3

[11] = system: CASKI; assay: as above; details: Gynecologic cancer cell panel viability, ATPlite luminescence, 48 h; series mostly up to 57.5 µM
Method in brief: as §3

[12] = system: Es-2; assay: as above; details: Gynecologic cancer cell panel viability, ATPlite luminescence, 48 h; series mostly up to 57.5 µM
Method in brief: as §3

[13] = system: HeLa; assay: as above; details: Gynecologic cancer cell panel viability, ATPlite luminescence, 48 h; series mostly up to 57.5 µM
Method in brief: as §3

[14] = system: Hek293T; assay: as above; details: Gynecologic cancer cell panel viability, ATPlite luminescence, 48 h, control line for the selectivity index; series mostly up to 57.5 µM
Method in brief: as §3

[15] = system: JEG-3; assay: as above; details: Gynecologic cancer cell panel viability, ATPlite luminescence, 48 h; series mostly up to 57.5 µM
Method in brief: as §3

[16] = system: OV90; assay: as above; details: Gynecologic cancer cell panel viability, ATPlite luminescence, 48 h; series mostly up to 57.5 µM
Method in brief: as §3

Compound | max response [1] | max response [2] [%] | outcome [3] | Potency [4] | Potency [5] | Potency [6] | Potency [7] | Potency [8] | Potency [9] | outcome [10] | outcome [11] | Potency [12] | Potency [13] | outcome [14] | outcome [15] | Potency [16]
CC(C)c1c(CN(C)C(C)Cc2ccccc2)n(C)n(-c2ccccc2)c1=O (centres undefined) | 1.6% | 4.46 | inactive | inactive | inactive | inactive | inactive | inactive | inactive | inactive | inactive | inactive | inactive | inactive | inactive | –
COP(=S)(OC)Oc1ccc(S(=O)(=O)N(C)C)cc1 | -10.7% | -0.737 | inactive | inactive | inactive | inactive | inactive | inactive | inactive | inactive | inactive | inactive | inactive | inactive | inactive | inactive
C[C@H](N)C(=O)c1ccccc1 | -7.79% and 0.534% | -1.01 | inactive | inactive | inactive | inactive | inactive | inactive | inactive | inactive | inactive | inactive | – | inactive | inactive | –
COP(=S)(OC)Oc1ccc(SC)c(C)c1 | -16.5% | -0.878 | inactive | inactive | inactive | inactive | inactive | inactive | inactive | inactive | inactive | inactive | inactive | inactive | inactive | inactive
Cc1ncsc1CCCl | 6.67% | 0.655 | inactive | – | inactive | inactive | inactive | inactive | inactive | inactive | inactive | inactive | inactive | inactive | inactive | inactive
CC(C)C[C@H](CN)CC(=O)O | -13.5% and 1.18% | -13.2 | inactive | – | inactive | inactive | inactive | inactive | – | – | – | – | – | – | – | –
CCN[C@@H](C)Cc1ccccc1 | 4.57% | -15.7 | inactive | inactive | inactive | inactive | inactive | inactive | inactive | – | inactive | inactive | inactive | inactive | inactive | inactive
C[C@]12CC[C@@H]3c4ccc(OC(=O)N(CCCl)CCCl)cc4CC[C@H]3[C@@H]1CC[C@@H]2O | -1.74% | – | inactive | – | inactive | inactive | inactive | inactive | – | – | – | – | 35.5 µM (active) | – | – | –
COc1cc(CCN)cc(OC)c1OC | 2.38% | -22.5 | inactive | inactive | inactive | – | inactive | inactive | inactive | inactive | inactive | inactive | inactive | inactive | inactive | inactive
COc1c2c(cc3c1OCO3)CCN(C)C2 | 5.77% | -8.45 | inactive | inactive | inactive | inactive | inactive | inactive | inactive | inactive | inactive | inactive | inactive | inactive | inactive | inactive
CCCN(CCC)C(=O)Cc1c(-c2ccc(Cl)cc2)nc2ccc(Cl)cn12 | -8.04% | 0.9 | inactive | inactive | inactive | inactive | inactive | inactive | inactive | inactive | inactive | inactive | inactive | inactive | inactive | –
CCN(CC)CCc1c[nH]c2ccccc12 | -19.3% | -2.44 | inactive | inactive | inactive | inactive | – | inactive | inactive | inactive | inactive | inactive | inactive | inactive | inactive | –
CCOP(=S)(OCC)Oc1ccc2c(C)c(Cl)c(=O)oc2c1 | -7.69% | -7.51 | inactive | – | inactive | – | inactive | – | inactive | inactive | inactive | inactive | inactive | inactive | inactive | inactive
Clc1cccc(SC2CCNCC2)n1 | -11.2% | 4.41 | inactive | inactive | inactive | inactive | inactive | inactive | inactive | inactive | inactive | inactive | inactive | inactive | inactive | inactive
